High-throughput results: PubChem BioAssay, The Scripps Research Institute Molecular Screening Center
PLC-beta3 inh – human PLC-beta3 inhibitors, primary screen, biochemical, fluorescence; 1-phosphatidylinositol 4,5-bisphosphate phosphodiesterase beta-3 (Homo sapiens), Q01970; Purified PLC-beta3, fluorogenic substrate; inhibition, % at 12.2 µM; hit rate 0.18% among 370,000; AID 720704, 2013; in the data active = inhibition above about 11%;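 note: 0% = median of compound wells on plate and 100% = full blocker control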
PLCg1 inh – PLC-gamma1 enzyme inhibitors, primary screen, biochemical, fluorescence, purified enzyme; 1-phosphatidylinositol 4,5-bisphosphate phosphodiesterase gamma-1 (Homo sapiens), P19174; fluorogenic substrate; inhibition, % at 12.2 µM; hit rate 0.84% among 370,000; AID 720700, 2013; in the data active = inhibition above about 9.5%
KLK7 zymogen act – proKLK7 zymogen activators, primary screen, biochemical, fluorescence intensity; Kallikrein-7 (Homo sapiens), P49862; purified proKLK7, EDANS-DABCYL substrate fluorescence; 100% is mature enzyme control, 0% vehicle; activation, % at 7 µM; hit rate 0.9% among 370,000; AID 652039, 2013;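 active = activation above the mean of all tested compounds plus 3 SD, computed per campaign excluding outliers beyond control limits, cut at about 13% in these data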
Target sequence (P49862 whole entry, looked up): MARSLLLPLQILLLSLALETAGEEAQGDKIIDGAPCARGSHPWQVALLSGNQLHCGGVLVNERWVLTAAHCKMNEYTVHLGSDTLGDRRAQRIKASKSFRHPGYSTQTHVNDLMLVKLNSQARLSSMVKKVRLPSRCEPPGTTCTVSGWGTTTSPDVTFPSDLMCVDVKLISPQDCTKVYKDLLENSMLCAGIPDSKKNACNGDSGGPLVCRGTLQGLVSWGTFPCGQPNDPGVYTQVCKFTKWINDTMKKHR
ADAM10 inh – human ADAM10 inhibitors, primary screen, biochemical, QFRET, HTS. inhibition, % at 7 µM. hit rate 0.62% among 370,000. Disintegrin and metalloproteinase domain-containing protein 10 (Homo sapiens), O14672. AID 720582, 2013. recombinant ADAM10, EDANS/DABCYL FRET peptide cleavage, 3 h;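 active = inhibition above a per-campaign cutoff equal to the mean of compounds falling between control-based bounds plus 3 SD, cut at about 20% in these data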;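 note: 0% = DMSO wells while the 100% control is not disclosed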
ADAM17 inh – ADAM17 inhibitors, primary screen, biochemical, QFRET; inhibition, % at 6.95 µM; recombinant ADAM17, EDANS/DABCYL FRET peptide cleavage; hit rate 0.83% among 370,000; Disintegrin and metalloproteinase domain-containing protein 17 (Homo sapiens), P78536; AID 720648, 2013;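 active = inhibition above the mean of compounds lying between control limits plus 3 SD, set per campaign, cut at about 8.5% in these data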;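 note: 0% = DMSO-only wells as the low control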
ADAM10 confirm – human ADAM10 inhibitors, confirmation, biochemical, QFRET, triplicate; shares compounds with ADAM10 inh; ADAM10 QFRET peptide cleavage, EDANS fluorescence; inhibition, % at 6.95 µM; hit rate 1% among 2,100; AID 743208, 2013;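 active = inhibition above about 20% chosen separately for each screening run, limit read from the data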;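 note: 0% = DMSO wells and 100% = marimastat wells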
ADAM17 counter – ADAM17 inhibitors, counter-screen for ADAM10 exosite inhibitor project, biochemical, QFRET, high throughput. shares compounds with ADAM10 inh. ADAM17 QFRET peptide cleavage, EDANS fluorescence. inhibition, % at 6.95 µM. hit rate 0.5% among 2,100. AID 743214, 2013;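 active = mean triplicate inhibition above the solvent-only control wells' mean plus 3 SD, cut at about 12% in these data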;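 note: 0% = DMSO wells and 100% = marimastat wells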
* hit, by the source's call; i = inactive; / = no result shown. Hits are enriched below; roughly 2.9% of the tested compounds scored in any of these assays.

SMILES | PLC-beta3 inh | PLCg1 inh | KLK7 zymogen act | ADAM10 inh | ADAM17 inh | ADAM10 confirm | ADAM17 counter
CC(=O)c1cccc(-c2ccnc3c2CC(C(=O)Nc2ccc(Cl)c(C(F)(F)F)c2)O3)c1 (stereo not given) | 1.4 | -0.3 | 0.3 | 26.2* | 8.1 | 4.3 | 2.2
Cc1ccc(NC(=O)CSc2nc(NS(=O)(=O)c3ccc(C)cc3)cc(=O)[nH]2)cc1 | -1.9 | 1.5 | -0.1 | 23.0* | 7.0 | 7.5 | 1.3
CCCSC1=C(C#N)C(c2cccs2)C(C(=O)Nc2ccccc2)=C(C)N1 (stereo not given) | -8.4 | -2.5 | -3.0 | 27.5* | 5.8 | 21.7* | 7.0
C[C@@H]1CN([C@H](C)CO)S(=O)(=O)c2ccc(C#Cc3ccccc3)cc2O[C@H]1CN(C)C(=O)Nc1ccc2c(c1)OCO2 | -18.7 | -13.6 | -1.0 | 20.2* | 5.7 | 9.4 | 3.5
CCC(C(=O)NCc1cccs1)n1nc(C)n2c(cc3occc32)c1=O (stereo not given) | -10.0 | -4.6 | -0.1 | -5.4 | -3.1 | / | /
Cc1ccc(C)c(NS(=O)(=O)c2cc(C(=O)NCCC3=CCCCC3)ccc2C)c1 | -1.8 | -0.5 | -0.1 | 20.1* | 6.8 | 4.4 | 1.6
CCCCCCSc1ccc([C@H]2N[C@@](CC(C)C)(C(=O)OC)[C@H]3C(=O)N(C)C(=O)[C@@H]23)cc1 | 1.7 | 1.6 | -0.1 | 13.8 | 4.5 | / | /
CCOc1ccc(N2C(=O)/C(=C/c3cc(OC)c(OC)c(OC)c3)N(CC(=O)OC)C2=S)cc1 | -6.0 | -4.2 | -0.8 | 19.8* | 7.0 | 1.2 | 1.0
FC(F)Sc1ccc(NC(=S)NCC2CCCCC2)cc1 | 0.4 | 0.7 | 0.3 | 30.7* | 6.8 | 1.7 | 1.4
CCN(CC)c1ccc2c(O)cc(=O)oc2c1 | -24.4 | -14.4 | 1.0 | -24.1 | -4.2 | / | /
O=C(c1ccc(F)cc1)N1CCN(c2ccccn2)CC1 | -6.8 | -0.1 | -0.4 | -3.1 | -0.9 | / | /
O=C(C1CCCN(S(=O)(=O)c2ccc([N+](=O)[O-])cc2)C1)N1CCN(Cc2ccccc2)CC1 (stereo not given) | 3.1 | 1.7 | -0.2 | 4.6 | 0.8 | / | /
Cc1cc(C)cc(NC(=S)N2CCN(c3ncccn3)CC2)c1 | 2.9 | 4.1 | 0.0 | 34.7* | 0.5 | 2.0 | 0.3
CCOC(=O)c1c(NC(=O)CSc2nnnn2C)sc(C)c1-c1ccc(C)cc1 | -4.8 | 0.5 | 1.3 | 25.8* | 5.8 | 8.6 | 2.7
C[C@@H]1NS(=O)(=O)c2cccc(Cl)c2O[C@@H]1c1ccccc1 | -0.6 | -1.9 | 0.1 | -4.1 | -2.6 | / | /
O=C(CSc1nc2ccccc2[nH]1)Nc1ccc2c(c1)CCC2 | 2.5 | 2.2 | -0.2 | 20.2* | -4.1 | 1.6 | -0.1
CSc1ccc(OC2CCCCC2NS(=O)(=O)c2ccc(Cl)cc2)cc1 (stereo not given) | -1.2 | -0.1 | -0.3 | 28.2* | 6.8 | 9.5 | 2.6
CC1CN(C(=O)c2cc(Br)c(Br)s2)CC(C)O1 (stereo not given) | -3.6 | -2.9 | -0.5 | -7.7 | -6.5 | / | /
COC(=O)[C@]12C[C@H](CC(=O)NCc3cccc4ccccc34)C(=O)N(Cc3ccco3)C1=C[C@H](COCc1ccccc1)O[C@@H]2C | 3.0 | 8.2 | 0.6 | 22.4* | 7.0 | 5.8 | 2.2
O=S(=O)(NC1CCCCC1NS(=O)(=O)c1ccc(F)cc1)c1ccc(F)cc1 (stereo not given) | 2.4 | 6.9 | -0.2 | 19.9* | 1.7 | 0.8 | 0.8
COc1ccc(-c2cc(=O)oc3cc(O)ccc23)cc1 | i | i | -25.7 | -87.6 | -42.1 | / | /
CC(C)Oc1ccc2c3c(c(=O)oc2c1)CCC3 | -33.5 | -22.4 | 1.4 | i | -138.6 | / | /
